How the values were obtained:
Format in all cases: functional
[1] = target: Solute carrier family 2, facilitated glucose transporter member 1 (Homo sapiens) (UniProt P11166); test: ST_JUDE_LEISH: Cytotoxicity at 2uM final concentration against transgenic Leishmania Mexicana promastigotes LmGLUT1 that are glucose transport deficient and complemented with the human glucose transporter GLUT1. Activity is measured by DNA content using SYBR green in vitro
[2] = target: Hexose transporter 1 (Plasmodium falciparum) (UniProt O97467); test: ST_JUDE_LEISH: Cytotoxicity at 2uM final concentration against transgenic Leishmania Mexicana promastigotes LmPfHT that are glucose transport deficient and complemented with the Plasmodium falciparum hexose transporter. Activity is measured by DNA content using SYBR green in vitro
[3] = target: Glucose transporter (Leishmania mexicana) (UniProt O61059); test: ST_JUDE_LEISH: Cytotoxicity at 2uM final concentration against transgenic Leishmania Mexicana promastigotes LmGT2 that are glucose transport deficient and complemented with the L. Mexicana glucose transporter 2. Activity is measured by DNA content using SYBR green in vitro

Sequence of Solute carrier family 2, facilitated glucose transporter member 1 (Homo sapiens) (P11166 whole entry): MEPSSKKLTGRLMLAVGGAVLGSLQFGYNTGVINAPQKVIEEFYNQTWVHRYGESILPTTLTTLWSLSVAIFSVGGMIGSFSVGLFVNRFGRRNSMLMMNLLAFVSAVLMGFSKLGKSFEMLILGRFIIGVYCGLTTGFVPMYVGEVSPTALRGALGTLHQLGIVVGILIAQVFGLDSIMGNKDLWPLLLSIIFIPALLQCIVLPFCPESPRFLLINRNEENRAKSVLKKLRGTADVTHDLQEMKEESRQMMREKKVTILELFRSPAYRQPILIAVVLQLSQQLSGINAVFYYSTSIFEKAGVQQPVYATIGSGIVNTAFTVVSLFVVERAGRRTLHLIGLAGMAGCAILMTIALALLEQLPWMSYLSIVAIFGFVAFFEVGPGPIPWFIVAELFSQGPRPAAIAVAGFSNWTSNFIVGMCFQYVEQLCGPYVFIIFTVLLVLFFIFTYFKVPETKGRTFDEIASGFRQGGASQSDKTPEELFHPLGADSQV

| Compound | inhibition [1] [%] | inhibition [2] [%] | inhibition [3] [%] |
| --- | --- | --- | --- |
| CN1CCN(c2nc(NCCNc3ccc([N+](=O)[O-])cc3)c3ccccc3n2)CC1 | 0.92 | 0.91 | 0.54 |
| CN1CCN(c2cc(NC(=O)Nc3ccc(-c4ccncc4)c(Cl)c3)ccc2Br)CC1 | 10.9 | 8.89 | 10.5 |
| Cc1nc(C)c(-c2ccc(Oc3ccc(Cl)cc3)cc2)c(O)c1I | 2.9 | 0.57 | 0.03 |
| COc1cc(NCC(O)CNc2cc(Cl)nc3ccccc23)nc2ccccc12 (stereo not drawn) | 8.65 | 8.28 | 7 |
| CNC(=O)c1cnc(Nc2ccc(OCC(O)CN(C)C)cc2)nc1Nc1cccc(OC)c1 (stereo not drawn) | 3.9 | -2.08 | 4.47 |
| CN1CCN(CCCN(Cc2cccc(-c3cccc(CNCc4ccc5c(c4)OCO5)c3)c2)C(=O)CCC2CCCC2)CC1 | 16.7 | 12.2 | 10.4 |
| C=C[C@]1(C)C[C@@H](OC(=O)CNC[C@@H](O)CN2C[C@H](c3ccnc4ccc(OC)nc34)OC2=O)[C@@]2(C)[C@@H]3C(=O)CC[C@@]3(CC[C@@H]2C)[C@@H](C)[C@@H]1O | 2.09 | 1.68 | 1.03 |
| CC(C#N)Cc1ccc(-c2cnc(N)c3cc(-c4ccnc(N)n4)ccc23)cc1 (stereo not drawn) | 5.38 | 3.48 | -0.93 |
| CNCc1cccc2nc(-c3ccc(Cc4cc(Cl)ccc4OCC(C)C)o3)[nH]c12 | 4.31 | 2.61 | 3.52 |
| COc1cc(Cc2cnc(N)nc2N)cc(OC)c1OCCCCCN1C(=O)c2ccccc2C1=O | 3.29 | -0.4 | 0.36 |
| CN(C)CCCOc1cccc(NC(=O)Nc2ccc(Cl)c(Cl)c2)c1 | -1.47 | -0.6 | -1.24 |

Source: ChEMBL document CHEMBL3433997, “St. Jude Leishmania screening dataset” (2016)
